Source: publication PMC7862700, “An all-to-all approach to the identification of sequence-specific readers for epigenetic DNA modifications on cytosine”

What was measured:
Assay in all cases: DAPPL (digital affinity profiling via proximity ligation, sequencing); 10 mM Tris-HCl pH 7.5, 50 mM NaCl, 1 mM DTT, 4% glycerol, room temperature, 30 min; GST-TFs on glutathione beads, 16-mer random dsDNA library, 0.1% formaldehyde crosslink after washing; high values mean tight binding
[1] = target: T1, FEV (Homo sapiens, UniProt Q99581 1-238); conditions: protein: recombinant; tags: N-terminal GST; dsDNA, one strand shown
T1 sequence: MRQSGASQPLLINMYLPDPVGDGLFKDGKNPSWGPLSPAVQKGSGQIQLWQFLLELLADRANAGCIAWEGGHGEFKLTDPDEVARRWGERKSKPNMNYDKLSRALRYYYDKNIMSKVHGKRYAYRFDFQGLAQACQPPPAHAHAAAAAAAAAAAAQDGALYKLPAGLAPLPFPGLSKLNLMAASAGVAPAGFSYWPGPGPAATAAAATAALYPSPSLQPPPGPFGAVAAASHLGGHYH
Procedure, shortened: (§1)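 Binding signal is each hexamer's read frequency for a factor divided by its frequency in the tag-only sample. The factors were GST-fused human transcription factors from yeast, captured on glutathione beads, DNA-barcoded and pooled with that sample. Pools were incubated with 200 nmole of a random double-stranded 16-mer DNA library in Tris/NaCl/DTT/glycerol buffer at room temperature for 30 min, then washed, crosslinked with 0.1% formaldehyde, proximity-ligated with BsaI/T4 ligase (1 h, 37 °C), PCR-amplified and sequenced on an Illumina NextSeq500.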

[2] = target: ETV5 (Homo sapiens, UniProt P41161 1-510); conditions: protein: recombinant; tags: N-terminal GST; dsDNA, one strand shown
Chain of ETV5 (P41161 whole entry): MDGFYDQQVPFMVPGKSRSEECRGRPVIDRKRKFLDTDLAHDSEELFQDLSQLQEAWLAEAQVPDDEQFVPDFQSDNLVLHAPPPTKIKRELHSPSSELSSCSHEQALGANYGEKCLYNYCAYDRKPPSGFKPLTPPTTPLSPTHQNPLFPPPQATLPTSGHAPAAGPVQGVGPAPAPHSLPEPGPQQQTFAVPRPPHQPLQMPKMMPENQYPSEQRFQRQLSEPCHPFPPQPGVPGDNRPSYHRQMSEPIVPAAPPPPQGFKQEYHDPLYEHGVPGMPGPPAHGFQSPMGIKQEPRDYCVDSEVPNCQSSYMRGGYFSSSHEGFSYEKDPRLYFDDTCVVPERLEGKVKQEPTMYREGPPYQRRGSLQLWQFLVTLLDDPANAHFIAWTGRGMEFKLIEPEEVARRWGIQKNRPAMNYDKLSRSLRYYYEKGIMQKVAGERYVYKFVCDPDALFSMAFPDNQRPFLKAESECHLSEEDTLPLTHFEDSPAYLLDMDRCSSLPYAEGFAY
Procedure, shortened: as §1

[3] = target: HSF1 (Homo sapiens, UniProt Q00613 1-529); conditions: protein: recombinant; tags: N-terminal GST; chain copies: 3; dsDNA, one strand shown
Chain of HSF1 (Q00613 whole entry): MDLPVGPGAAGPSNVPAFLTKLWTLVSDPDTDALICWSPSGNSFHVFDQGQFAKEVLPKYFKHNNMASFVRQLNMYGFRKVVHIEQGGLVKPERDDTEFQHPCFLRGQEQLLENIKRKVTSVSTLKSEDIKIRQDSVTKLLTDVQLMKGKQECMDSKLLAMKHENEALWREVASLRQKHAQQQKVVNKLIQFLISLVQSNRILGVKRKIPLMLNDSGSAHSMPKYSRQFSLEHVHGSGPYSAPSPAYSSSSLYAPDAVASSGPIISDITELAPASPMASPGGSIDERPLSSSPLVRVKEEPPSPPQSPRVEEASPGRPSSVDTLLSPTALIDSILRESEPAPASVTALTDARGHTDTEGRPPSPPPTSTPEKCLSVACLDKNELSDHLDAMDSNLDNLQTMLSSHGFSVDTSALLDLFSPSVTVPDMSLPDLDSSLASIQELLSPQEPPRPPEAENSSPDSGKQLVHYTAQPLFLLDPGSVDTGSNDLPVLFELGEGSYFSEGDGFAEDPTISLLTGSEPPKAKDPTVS
Procedure, shortened: as §1

[4] = target: T2, SPIC (Homo sapiens, UniProt Q8N5J4 1-248); conditions: protein: recombinant; tags: N-terminal GST; dsDNA, one strand shown
T2 sequence: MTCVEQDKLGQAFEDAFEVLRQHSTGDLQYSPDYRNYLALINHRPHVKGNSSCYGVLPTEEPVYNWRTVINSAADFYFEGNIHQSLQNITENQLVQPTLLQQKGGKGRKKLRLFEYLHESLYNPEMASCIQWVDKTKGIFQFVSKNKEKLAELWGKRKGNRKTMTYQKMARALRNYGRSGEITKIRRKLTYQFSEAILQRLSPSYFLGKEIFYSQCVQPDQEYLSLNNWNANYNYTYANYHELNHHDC
Procedure, shortened: as §1

[5] = target: ELF4 (Homo sapiens, UniProt Q99607 1-663); conditions: protein: recombinant; tags: N-terminal GST; dsDNA, one strand shown
Chain of ELF4 (Q99607 whole entry): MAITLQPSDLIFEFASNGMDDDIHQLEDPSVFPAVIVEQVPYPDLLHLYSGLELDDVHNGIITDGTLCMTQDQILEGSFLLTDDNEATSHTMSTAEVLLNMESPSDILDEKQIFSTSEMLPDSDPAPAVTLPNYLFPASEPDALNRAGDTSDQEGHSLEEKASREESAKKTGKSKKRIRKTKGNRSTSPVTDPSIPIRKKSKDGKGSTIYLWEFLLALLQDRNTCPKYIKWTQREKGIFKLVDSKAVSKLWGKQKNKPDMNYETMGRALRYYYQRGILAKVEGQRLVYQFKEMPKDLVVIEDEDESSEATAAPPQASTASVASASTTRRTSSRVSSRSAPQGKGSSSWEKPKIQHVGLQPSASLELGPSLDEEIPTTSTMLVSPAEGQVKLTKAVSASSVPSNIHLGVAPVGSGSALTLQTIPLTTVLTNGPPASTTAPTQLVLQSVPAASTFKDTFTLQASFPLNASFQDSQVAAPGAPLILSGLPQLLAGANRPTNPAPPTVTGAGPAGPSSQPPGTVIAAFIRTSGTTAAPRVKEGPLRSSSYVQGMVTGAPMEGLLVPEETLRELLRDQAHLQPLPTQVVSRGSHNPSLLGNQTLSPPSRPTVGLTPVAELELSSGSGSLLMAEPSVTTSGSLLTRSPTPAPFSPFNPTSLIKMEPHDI
Procedure, shortened: as §1

[6] = target: T3, ELK4 (Homo sapiens, UniProt P28324-2 1-405); conditions: protein: recombinant; tags: N-terminal GST; dsDNA, one strand shown
T3 sequence: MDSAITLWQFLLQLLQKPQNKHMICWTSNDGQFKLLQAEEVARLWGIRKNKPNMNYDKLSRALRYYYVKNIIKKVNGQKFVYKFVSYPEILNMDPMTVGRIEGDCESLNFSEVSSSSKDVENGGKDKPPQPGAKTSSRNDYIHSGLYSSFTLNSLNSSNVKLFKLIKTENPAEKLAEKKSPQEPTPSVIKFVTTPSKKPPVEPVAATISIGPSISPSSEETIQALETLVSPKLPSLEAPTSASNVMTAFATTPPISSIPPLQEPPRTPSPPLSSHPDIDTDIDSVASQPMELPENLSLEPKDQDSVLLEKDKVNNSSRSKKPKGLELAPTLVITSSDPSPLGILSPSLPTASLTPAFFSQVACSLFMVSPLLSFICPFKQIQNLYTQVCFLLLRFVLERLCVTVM
Procedure, shortened: as §1

[7] = target: T4, ETV2 (Homo sapiens, UniProt O00321 1-342); conditions: protein: recombinant; tags: N-terminal GST; dsDNA, one strand shown
T4 sequence: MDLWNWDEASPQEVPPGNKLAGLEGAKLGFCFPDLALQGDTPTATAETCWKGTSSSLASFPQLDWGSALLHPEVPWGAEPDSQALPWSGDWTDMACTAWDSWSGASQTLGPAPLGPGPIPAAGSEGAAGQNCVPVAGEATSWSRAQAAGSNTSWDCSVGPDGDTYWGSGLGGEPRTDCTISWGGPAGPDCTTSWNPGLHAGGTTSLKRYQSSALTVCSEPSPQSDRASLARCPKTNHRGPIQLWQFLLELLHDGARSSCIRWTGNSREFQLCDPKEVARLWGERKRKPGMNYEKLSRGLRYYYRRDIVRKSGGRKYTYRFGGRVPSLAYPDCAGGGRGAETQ
Procedure, shortened: as §1

[8] = target: T5, ELF3 (Homo sapiens, UniProt P78545 1-371); conditions: protein: recombinant; tags: N-terminal GST; dsDNA, one strand shown
T5 sequence: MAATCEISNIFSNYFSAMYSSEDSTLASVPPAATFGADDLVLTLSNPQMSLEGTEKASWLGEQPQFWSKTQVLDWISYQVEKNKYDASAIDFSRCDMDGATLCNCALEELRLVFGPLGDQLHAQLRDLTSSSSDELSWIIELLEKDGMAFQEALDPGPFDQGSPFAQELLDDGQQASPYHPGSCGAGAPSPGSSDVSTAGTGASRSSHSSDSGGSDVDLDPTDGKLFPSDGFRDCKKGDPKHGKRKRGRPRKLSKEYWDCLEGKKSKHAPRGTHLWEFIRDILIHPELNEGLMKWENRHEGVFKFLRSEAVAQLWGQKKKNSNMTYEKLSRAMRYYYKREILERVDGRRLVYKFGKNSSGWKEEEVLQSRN
Procedure, shortened: as §1

[9] = target: CRX (Homo sapiens, UniProt O43186 1-299); conditions: protein: recombinant; tags: N-terminal GST; dsDNA, one strand shown
Chain of CRX (O43186 whole entry): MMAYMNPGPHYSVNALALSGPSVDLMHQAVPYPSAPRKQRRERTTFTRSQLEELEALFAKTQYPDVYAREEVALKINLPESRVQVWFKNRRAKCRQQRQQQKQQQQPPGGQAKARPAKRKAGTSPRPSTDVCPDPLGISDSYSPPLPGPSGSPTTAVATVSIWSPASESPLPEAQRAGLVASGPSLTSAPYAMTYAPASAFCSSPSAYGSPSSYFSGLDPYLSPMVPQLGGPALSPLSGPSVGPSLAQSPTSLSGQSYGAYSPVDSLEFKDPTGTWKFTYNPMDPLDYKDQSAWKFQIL
Procedure, shortened: as §1

[10] = target: ETV1 (Homo sapiens, UniProt P50549 1-477); conditions: protein: recombinant; tags: N-terminal GST; dsDNA, one strand shown
Chain of ETV1 (P50549 whole entry): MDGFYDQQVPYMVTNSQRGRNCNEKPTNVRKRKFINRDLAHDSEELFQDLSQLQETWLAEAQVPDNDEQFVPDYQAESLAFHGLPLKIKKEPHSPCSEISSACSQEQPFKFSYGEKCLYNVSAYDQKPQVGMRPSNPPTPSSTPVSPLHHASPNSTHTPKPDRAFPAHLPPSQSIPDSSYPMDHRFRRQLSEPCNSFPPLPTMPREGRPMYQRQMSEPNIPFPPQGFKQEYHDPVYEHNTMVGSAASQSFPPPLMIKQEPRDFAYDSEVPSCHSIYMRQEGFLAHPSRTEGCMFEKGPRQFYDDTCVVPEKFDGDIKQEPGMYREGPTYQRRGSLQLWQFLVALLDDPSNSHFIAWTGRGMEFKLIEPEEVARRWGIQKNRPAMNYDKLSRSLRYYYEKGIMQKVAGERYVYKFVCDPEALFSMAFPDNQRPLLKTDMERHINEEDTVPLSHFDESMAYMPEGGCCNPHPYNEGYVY
Procedure, shortened: as §1

[11] = target: T6, ERF (Homo sapiens, UniProt P50548 1-548); conditions: protein: recombinant; tags: N-terminal GST; dsDNA, one strand shown
T6 sequence: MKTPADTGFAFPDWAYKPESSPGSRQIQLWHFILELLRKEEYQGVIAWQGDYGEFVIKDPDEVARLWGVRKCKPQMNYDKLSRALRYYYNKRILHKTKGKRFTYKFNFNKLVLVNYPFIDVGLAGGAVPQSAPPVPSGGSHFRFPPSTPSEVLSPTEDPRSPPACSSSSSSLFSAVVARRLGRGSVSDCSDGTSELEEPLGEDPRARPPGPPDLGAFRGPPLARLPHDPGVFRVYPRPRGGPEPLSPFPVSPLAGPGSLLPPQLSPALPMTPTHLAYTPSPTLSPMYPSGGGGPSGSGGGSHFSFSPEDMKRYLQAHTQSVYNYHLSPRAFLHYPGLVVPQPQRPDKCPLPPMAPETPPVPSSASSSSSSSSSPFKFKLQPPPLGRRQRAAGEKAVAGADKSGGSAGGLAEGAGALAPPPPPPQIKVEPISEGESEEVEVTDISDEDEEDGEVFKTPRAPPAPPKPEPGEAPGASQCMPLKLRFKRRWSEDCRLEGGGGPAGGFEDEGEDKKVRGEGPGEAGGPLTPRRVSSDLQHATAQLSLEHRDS
Procedure, shortened: as §1

[12] = target: T7, ETV3L (Homo sapiens, UniProt Q6ZN32 1-361); conditions: protein: recombinant; tags: N-terminal GST; dsDNA, one strand shown
T7 sequence: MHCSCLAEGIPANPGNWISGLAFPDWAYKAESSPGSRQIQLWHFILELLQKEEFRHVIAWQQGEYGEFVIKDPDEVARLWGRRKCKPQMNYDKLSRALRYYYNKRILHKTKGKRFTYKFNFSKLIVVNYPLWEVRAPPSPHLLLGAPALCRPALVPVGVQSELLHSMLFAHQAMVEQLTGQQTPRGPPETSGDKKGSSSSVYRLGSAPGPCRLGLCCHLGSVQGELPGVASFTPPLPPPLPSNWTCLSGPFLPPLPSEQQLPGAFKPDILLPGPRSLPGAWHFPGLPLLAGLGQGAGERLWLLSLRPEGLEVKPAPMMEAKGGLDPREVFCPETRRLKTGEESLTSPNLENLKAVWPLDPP
Procedure, shortened: as §1

[13] = target: T8, ETS2 (Homo sapiens, UniProt P15036 1-469); conditions: protein: recombinant; tags: N-terminal GST; dsDNA, one strand shown
T8 sequence: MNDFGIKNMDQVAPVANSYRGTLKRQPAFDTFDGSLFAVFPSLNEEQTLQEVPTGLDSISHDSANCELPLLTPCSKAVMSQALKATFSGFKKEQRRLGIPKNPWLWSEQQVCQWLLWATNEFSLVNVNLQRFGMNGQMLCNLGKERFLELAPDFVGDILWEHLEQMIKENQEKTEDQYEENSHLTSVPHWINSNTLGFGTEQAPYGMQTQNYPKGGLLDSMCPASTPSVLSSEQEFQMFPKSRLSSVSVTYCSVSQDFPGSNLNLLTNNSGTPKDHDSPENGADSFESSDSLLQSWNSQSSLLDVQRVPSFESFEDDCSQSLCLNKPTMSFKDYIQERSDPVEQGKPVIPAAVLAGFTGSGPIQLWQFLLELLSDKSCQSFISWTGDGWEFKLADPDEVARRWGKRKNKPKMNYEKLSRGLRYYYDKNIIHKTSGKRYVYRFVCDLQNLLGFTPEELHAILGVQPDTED
Procedure, shortened: as §1

[14] = target: T9, SPDEF (Homo sapiens, UniProt O95238 1-335); conditions: protein: recombinant; tags: N-terminal GST; dsDNA, one strand shown
T9 sequence: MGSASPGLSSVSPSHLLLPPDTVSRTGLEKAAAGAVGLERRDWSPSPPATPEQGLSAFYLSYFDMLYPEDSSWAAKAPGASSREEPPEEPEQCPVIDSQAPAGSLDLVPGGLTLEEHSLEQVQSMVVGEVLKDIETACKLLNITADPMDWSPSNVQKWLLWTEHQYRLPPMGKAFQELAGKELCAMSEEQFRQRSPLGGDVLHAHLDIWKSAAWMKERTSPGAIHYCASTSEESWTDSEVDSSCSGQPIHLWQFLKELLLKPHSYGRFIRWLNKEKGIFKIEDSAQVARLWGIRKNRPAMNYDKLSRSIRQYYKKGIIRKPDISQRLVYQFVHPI
Procedure, shortened: as §1

[15] = target: T10, ETV7 (Homo sapiens, UniProt Q9Y603 1-341); conditions: protein: recombinant; tags: N-terminal GST; dsDNA, one strand shown
T10 sequence: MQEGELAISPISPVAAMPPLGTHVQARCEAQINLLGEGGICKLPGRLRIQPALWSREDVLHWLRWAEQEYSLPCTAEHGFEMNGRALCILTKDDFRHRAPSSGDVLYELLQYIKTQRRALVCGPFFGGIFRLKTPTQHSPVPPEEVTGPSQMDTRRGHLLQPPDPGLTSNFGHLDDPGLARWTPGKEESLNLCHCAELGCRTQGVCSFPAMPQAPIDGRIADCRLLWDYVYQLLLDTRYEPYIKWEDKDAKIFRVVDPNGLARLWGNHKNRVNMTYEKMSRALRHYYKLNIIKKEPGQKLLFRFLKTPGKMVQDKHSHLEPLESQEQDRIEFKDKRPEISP
Procedure, shortened: as §1

[16] = target: T11, ELF5 (Homo sapiens, UniProt Q9UKW6-2 1-255); conditions: protein: recombinant; tags: N-terminal GST; dsDNA, one strand shown
T11 sequence: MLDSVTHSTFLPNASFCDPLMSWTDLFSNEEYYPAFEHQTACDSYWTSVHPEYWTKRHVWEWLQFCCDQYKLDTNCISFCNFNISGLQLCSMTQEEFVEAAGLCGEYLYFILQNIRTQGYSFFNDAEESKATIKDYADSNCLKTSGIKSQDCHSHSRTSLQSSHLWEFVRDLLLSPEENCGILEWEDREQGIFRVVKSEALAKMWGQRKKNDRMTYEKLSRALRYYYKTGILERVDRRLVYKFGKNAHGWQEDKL
Procedure, shortened: as §1

[17] = target: T12, ETV3 (Homo sapiens, UniProt P41162-2 1-143); conditions: protein: recombinant; tags: N-terminal GST; dsDNA, one strand shown
T12 sequence: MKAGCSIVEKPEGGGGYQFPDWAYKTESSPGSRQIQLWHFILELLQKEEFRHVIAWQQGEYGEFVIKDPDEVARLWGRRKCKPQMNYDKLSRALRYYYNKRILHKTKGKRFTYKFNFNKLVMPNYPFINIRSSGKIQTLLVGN
Procedure, shortened: as §1

[18] = target: ETV6 (Homo sapiens, UniProt P41212 1-452); conditions: protein: recombinant; tags: N-terminal GST; dsDNA, one strand shown
Chain of ETV6 (P41212 whole entry): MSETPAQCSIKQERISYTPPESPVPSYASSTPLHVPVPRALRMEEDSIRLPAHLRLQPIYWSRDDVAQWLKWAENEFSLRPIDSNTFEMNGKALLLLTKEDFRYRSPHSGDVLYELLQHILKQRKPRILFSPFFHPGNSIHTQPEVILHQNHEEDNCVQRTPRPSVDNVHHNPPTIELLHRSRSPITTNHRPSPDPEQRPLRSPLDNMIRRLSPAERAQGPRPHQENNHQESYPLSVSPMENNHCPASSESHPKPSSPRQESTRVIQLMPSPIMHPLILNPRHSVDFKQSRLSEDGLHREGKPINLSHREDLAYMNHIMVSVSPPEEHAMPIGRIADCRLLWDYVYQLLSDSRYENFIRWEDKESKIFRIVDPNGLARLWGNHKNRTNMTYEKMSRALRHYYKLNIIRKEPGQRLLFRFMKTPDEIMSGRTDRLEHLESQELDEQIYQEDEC
Procedure, shortened: as §1

For TAATTA, the binding signal [1] was 1.22 fold enrichment (6-mer frequency, TF over GST control), the binding signal [2] was 1.31 fold enrichment (6-mer frequency, TF over GST control) and the binding signal [3] was 1.81 fold enrichment (6-mer frequency, TF over GST control). For the same sequence, the binding signal [4] was 1.4 fold enrichment (6-mer frequency, TF over GST control), the binding signal [5] was 1.23 fold enrichment (6-mer frequency, TF over GST control) and the binding signal [6] was 1.17 fold enrichment (6-mer frequency, TF over GST control). The binding signal [7] was 1.35 fold enrichment (6-mer frequency, TF over GST control), the binding signal [8] was 1.3 fold enrichment (6-mer frequency, TF over GST control) and the binding signal [9] was 2.74 fold enrichment (6-mer frequency, TF over GST control). The binding signal [10] was 1.33 fold enrichment (6-mer frequency, TF over GST control), the binding signal [11] was 1.24 fold enrichment (6-mer frequency, TF over GST control) and the binding signal [12] was 1.23 fold enrichment (6-mer frequency, TF over GST control). For the same sequence, the binding signal [13] was 1.34 fold enrichment (6-mer frequency, TF over GST control), the binding signal [14] was 1.24 fold enrichment (6-mer frequency, TF over GST control) and the binding signal [15] was 1.35 fold enrichment (6-mer frequency, TF over GST control). For the same sequence, the binding signal [16] was 1.2 fold enrichment (6-mer frequency, TF over GST control), the binding signal [17] was 1.19 fold enrichment (6-mer frequency, TF over GST control) and the binding signal [18] was 1.36 fold enrichment (6-mer frequency, TF over GST control).
